Source: PubChem BioAssay (NCI)
This is part of a sample that, as a whole, favours compounds with a hit. Of some 79,000 tested, about 15% had one in any assay. Activity calls are given as the source filed them. No stated cut-off is given here; in the data, active means growth inhibition above about 70%; inactive means the rest.

Assays:
[1] = NCI Yeast Anticancer Drug Screen. Data for the rad50 strain (AID 155);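 further: 0% = growth of vehicle-only cultures of the same strain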; conditions: S. cerevisiae rad50 strain growth inhibition; at 50.0 µM; stronger effect = higher value
In short: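 Vehicle-treated cultures provide the reference for the growth inhibition reported for compound-exposed, repair-deficient yeast.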

[2] = NCI Yeast Anticancer Drug Screen. Data for the mec2-1 strain (AID 157); conditions: S. cerevisiae mec2-1 strain, at 50.0 µM, stronger effect = higher value
In short: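 Yeast mec2-1 mutant treated with compound. Readout: growth inhibition vs vehicle controls.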

[3] = NCI Yeast Anticancer Drug Screen. Data for the sgs1 mgt1 strain (AID 161);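 further: 0% = growth of cultures given vehicle only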; conditions: S. cerevisiae sgs1 mgt1 strain, at 50.0 µM, stronger effect = higher value
In short: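 Genetically altered yeast, compound exposure, growth inhibition relative to vehicle.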

[4] = NCI Yeast Anticancer Drug Screen. Data for the cln2 rad14 strain (AID 165);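 further: 0% = growth equal to vehicle treated cultures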; conditions: S. cerevisiae cln2 rad14 strain, at 50.0 µM, stronger effect = higher value
In short: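 cln2 rad14 yeast strain; compound exposure; growth inhibition read vs vehicle controls.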

[5] = NCI Yeast Anticancer Drug Screen. Data for the bub3 strain (AID 167); conditions: S. cerevisiae bub3 mutant strain, at 50.0 µM, stronger effect = higher value
In short: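 Mutant yeast screening strain plus compound; vehicle-treated cultures serve as the 0% inhibition reference.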

[6] = NCI Yeast Anticancer Drug Screen. Data for the mlh1 rad18 strain (AID 175); conditions: S. cerevisiae mlh1 rad18 strain growth inhibition; at 50.0 µM; stronger effect = higher value
In short: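 Yeast w/ defined DNA-repair lesions; compound exposure; growth vs vehicle controls → % inhibition.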

Measured: growth inhibition

COc1ccccc1NC(=S)N/N=C/c1ccccn1
inactive: [1] -16.6% | [2] 15.9% | [3] 24.4% | [4] 8.95% | [5] 17.7% | [6] 14%

CCOC(=O)c1c(NC(=O)CCl)ssc1=S
inactive: [1] 15.2% | [2] 28.4% | [3] 42.5% | [4] 22.8% | [5] 4.7% | [6] 43.6%

Cc1ccc(Cl)cc1NC(=O)Nc1ccc(Cl)c(Cl)c1
inactive: [1] -13.1% | [2] -11.1% | [3] -4.25% | [4] -4.5% | [5] 18.2% | [6] -4.75%

O=C(O)CCCc1ccc2c(c1)CC1(C2)Cc2cc3c(cc2C1)CCCC3
inactive: [1] -11.7% | [2] -32.4% | [3] -16.9% | [4] 24.2% | [5] 18.4% | [6] 7.4%

Cc1c(O)c(=O)ccn1CCN
inactive: [1] 5.65% | [2] -8.35% | [3] 2.6% | [4] -34% | [5] -9.7% | [6] 5.8%

CSc1ncc(C#N)c2nc(-c3ccccc3)nn12
inactive: [1] 5.6% | [2] 13.9% | [3] 3.35% | [4] 8.1% | [5] 12.1% | [6] 18.3%

Cc1ccc(OC/C=C/c2ccc(C#N)cc2)cc1
inactive: [1] 2.55% | [2] 0.05% | [3] -4.15% | [4] -17.6% | [5] 1.8% | [6] -3%

CC(C)CCCC(C)C1CCC2C3CC(=O)C4C=CCCC4(C)C3CCC12C (configuration not stated)
inactive: [1] 39.1% | [2] 19.5% | [3] 27.6% | [4] 24% | [5] 2.65% | [6] 34%

CC(C)C(=O)Nc1ccc([N+](=O)[O-])cc1
inactive: [1] 26.1% | [2] 4.2% | [3] 10.8% | [4] 9.4% | [5] -36% | [6] -17.3%

NC(=O)NC1=NCCC(=O)N1CCc1c[nH]c2ccccc12
inactive: [1] 51.3%
active: [2] 75.9% | [3] 84.2% | [4] 78.5% | [5] 77.7% | [6] 88%

O=C(O)/C(O)=C(/O)C(=O)O.[NH-]C1CCCCC1[NH-].[Pt+2]
inactive: [1] 27.3% | [2] 29.1% | [3] 28.4% | [4] 16.1% | [5] 26.9% | [6] 25.6%

COC(Cc1cc(C(O)(c2ccc(C(C)(C)C)cc2)c2cc(CC(OC)(c3cc(C(OC)(c4ccc(C(C)(C)C)cc4)c4ccc(C(C)(C)C)cc4)c(C)cc3C)c3cc(C(OC)(c4ccc(C(C)(C)C)cc4)c4ccc(C(C)(C)C)cc4)c(C)cc3C)c(C)cc2C)c(C)cc1C)(c1cc(C(OC)(c2ccc(C(C)(C)C)cc2)c2ccc(C(C)(C)C)cc2)c(C)cc1C)c1cc(C(OC)(c2ccc(C(C)(C)C)cc2)c2ccc(C(C)(C)C)cc2)c(C)cc1C
inactive: [1] -2.75% | [2] -1.25% | [3] 9.05% | [4] -30.6% | [5] 5.55% | [6] 23.6%

CC[N+](C)(CC)Cc1ccc([NH-])c([NH-])c1.[Cl][Pt+2][Cl]
inactive: [1] 35.1% | [2] 27.4% | [3] 36% | [4] 37.2% | [5] -13.7% | [6] 28.4%

O=C(NCCc1ccccc1)c1c(O)c2ccccc2[nH]c1=O
inactive: [1] 5.85% | [2] 11.9% | [3] 23.7% | [4] 18.2% | [5] 14.1% | [6] 10%

OC(C(=S)N1CCCC1)(c1ccccc1)c1ccccc1
inactive: [1] 10.8% | [2] 17.3% | [3] 24.2% | [4] 8.45% | [5] 9.6% | [6] -0.6%

OCCSCCCSCCO
inactive: [1] 17.9% | [2] -4.8% | [3] -23% | [4] 3.5% | [5] 1.1% | [6] -4.8%

C/C=C(/C)C(=O)OC1CC(C)=CC(OC(=O)/C(C)=C\C)[C@]2(C)C1[C@](O)(C(C)C)C[C@H]2OC(C)=O (some centres not stated)
inactive: [1] 41% | [2] 20.6% | [3] 28.2% | [4] 30.2% | [5] 24.9% | [6] 49.4%

N#CNC(=Nc1ccccc1)[N](C#N)[Sn]([c]1ccccc1)([c]1ccccc1)[c]1ccccc1
active: [1] 98.7% | [2] 98.3% | [3] 99.2% | [4] 98.7% | [5] 96.5% | [6] 98.6%

CN(C)c1ccc(-c2c(C#N)c(N)[nH]c(=S)c2C#N)cc1
inactive: [1] 9.9% | [2] -2.35% | [3] 4.7% | [4] 6.35% | [5] 16.9% | [6] 3.45%

Cn1c(=O)[nH]c2c(-c3ccccc3)n[nH]c2c1=O
inactive: [1] 11.3% | [2] -1.65% | [3] 3.5% | [4] -45.5% | [5] 1.4% | [6] 4.3%

CCOC(=O)NC(=O)c1cn(CCN2CCN(C(=O)CCCCCCCCCCC(=O)N3CCN(CCn4cc(C(=O)NC(=O)OCC)c(=O)[nH]c4=O)CC3)CC2)c(=O)[nH]c1=O
inactive: [1] 16.4% | [2] 4.15% | [3] 11.2% | [4] -1.35% | [5] -3.45% | [6] 8.55%

Cc1csc2n(C)c(=O)c3ccccc3[n+]12
inactive: [1] 16.8% | [2] 9.4% | [3] -20.4% | [4] 4.65% | [5] -1.75% | [6] 32.8%

N#C/C(=C\c1ccccc1Cl)C(=O)c1ccccc1
inactive: [1] 11.4% | [2] 11.8% | [3] -5.9% | [4] 9.9% | [5] 18.9% | [6] 32.4%

CC(=O)Nc1nc(C)c(CCCOc2ccc([N+](=O)[O-])cc2)c(Cl)n1
inactive: [1] 1.65% | [2] 11.4% | [3] 4% | [4] 1.4% | [5] 27.1% | [6] 12.2%

Cc1ccccc1C1(O)c2cccc3cccc(c23)C1(O)c1ccccc1C (configuration not stated)
inactive: [1] 2.95% | [2] 8.45% | [3] -7.45% | [4] -10.9% | [5] 10.9% | [6] -22.4%

COC(=O)C(=O)C(/C=N/C(=S)NC1CCCCC1)=C(\O)c1ccc(F)cc1
inactive: [1] -32.3% | [2] -24.7% | [3] -8.5% | [4] -5.05% | [5] -15.8% | [6] -2.7%

OC1(c2ccc(C3(O)C(c4ccccc4)=C(c4ccccc4)C(c4ccccc4)=C3c3ccccc3)cc2)C(c2ccccc2)=C(c2ccccc2)C(c2ccccc2)=C1c1ccccc1
inactive: [1] 5.6% | [2] -1.75% | [3] -1.7% | [4] -6.6% | [5] -2.15% | [6] 9.85%

CCCCc1cccc2c1OCO2
inactive: [1] -18.6% | [2] -0.6% | [3] -7.75% | [4] -9.75% | [5] -12.5% | [6] 36.8%

CCN(CC)Cc1ccccc1COC(=O)c1cccc(Cl)c1
inactive: [1] 19.6% | [2] 3.7% | [3] 10.9% | [4] 15.8% | [5] -5.9% | [6] 26.1%

c1ccc2c(c1)ncc1cccn12
inactive: [1] 5.15% | [2] -10.9% | [3] 0.65% | [4] 3.45% | [5] 7.7% | [6] 1.25%

O=c1[nH]c(NCc2ccncc2)nc2nc[nH]c12
inactive: [1] 10.2% | [2] -3.8% | [3] -14.8% | [4] 3.1% | [5] -21.1% | [6] -52%

CC(=O)c1ccccc1[N+](=O)[O-]
inactive: [1] 2.95% | [2] -12.5% | [3] 21.7% | [4] 5.85% | [5] -7.55% | [6] 30.1%

COC(=O)C(=O)C(C(=O)C1=NS(=O)(=O)c2cc(S(N)(=O)=O)c(Cl)cc2N1)c1nc2ccc(C(=O)c3ccccc3)cc2[nH]c1=O (configuration not stated)
inactive: [1] -9.7% | [2] -18.1% | [3] -18% | [4] 6% | [5] -19.9% | [6] -19.2%

CC(=O)N1c2ccccc2C2=NN(C)C(=N)SC21 (configuration not stated)
inactive: [1] -27.6% | [2] -5.7% | [3] -27.3% | [4] -7.65% | [5] -5.2% | [6] 1.65%

CC(=O)Nc1ccc(S(=O)(=O)N=S(c2ccccc2)c2ccccc2)cc1
inactive: [1] 14.7% | [2] 3.05% | [3] 8.45% | [4] 10.8% | [5] -7.2% | [6] -0.25%

COc1ccccc1P(=O)(CCP(=O)(c1ccccc1)c1ccccc1OC)c1ccccc1 (configuration not stated)
inactive: [1] 2.15% | [2] 15.5% | [3] 13.3% | [4] 13.5% | [5] -1.75% | [6] 9.5%

CC1=C(C(=O)OCCO[N+](=O)[O-])C(c2ccccc2C(F)(F)F)C(C(=O)OC(C)C)=C(C)N1 (configuration not stated)
inactive: [1] 45.5% | [2] 17.4% | [3] 32.9% | [4] 53% | [5] 30% | [6] -27.1%
